This is an account of results in PubChem BioAssay (NCI).

About 83,000 compounds went through this panel and 20% of them were active in at least one assay; those are over-represented in the sample as a whole.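 Results are percent growth after 48 hours of single-concentration exposure. 100 means growth as in untreated cells, lower positive values show inhibition; negative values down to -100 show cell death.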 Values without a mark were called inactive. The source made the active and inactive calls. The calls were made as follows: active = growth percent below 10; inactive = the rest.

What all share (assay): NCI-60 one-dose screen, 48 h (100 = growth as untreated, 0 = no growth, -100 = all killed)
Details in all cases: 10 µM unless noted

Test [1] deals with HCT-15 colon.
Test [2] relates to HT29 colon.
In test [3] the test system is SNB-75 CNS.
Test [4] concerns SNB-19 CNS.
Test [5] concerns U251 CNS.
Test [6] relates to PC-3 prostate.
Test [7] deals with SK-MEL-5 melanoma.
Test [8] relates to UACC-62 melanoma.
The subject of test [9] is LOX IMVI melanoma.
Test [10] concerns SK-MEL-28 melanoma.

As to `COc1cc(OC)c(Cl)cc1N`, the growth is 96.6% in test [1]; 107% in test [2]; 101% in [3]; 100% in test [4]; 104% in test [5]; 88.7% in test [6]. The growth in [7] is 112%; in test [8], 97.8%; in test [9], 101%; in [10] it was 109%.

Regarding `O=C(NCCN1CCCCC1)n1cc(-c2ccncc2)c(-c2ccc(Cl)c(O)c2)n1`, the growth in [1] is 86.6%; in test [2] it was 95.5%; in [3] it was 78.9%; in test [4], 101%; in test [5], 98.5%; in test [6], 84.6%. For the same molecule, the growth was 73.2% in test [7], 37.9% in test [8], 64.7% in test [9] and 37.5% in test [10].

Regarding `COc1cccc(-c2nc3sccn3c2-c2ccnc(NCCN3CCCN(C)S3(=O)=O)n2)c1`, the growth in [1] was 68%; in test [2], 50.6%; in [3], 62.5%; in [4] it was 123%; in test [5] it was 99.9%; in test [6], 87.2%. Besides, the growth in [7] was 84.1%; in test [8], 15.2%; in [9] it was 45.2%; in test [10], 53%.

Take `CCSCC1CC(O)(c2ccccc2)C(c2ccccc2)C(c2ccc(F)cc2)O1` (stereo not given): the growth in [1] is 3.78% (active); in test [2], -18.7% (active); in test [3], -14% (active); in test [4], 8.78% (active); in [5] it was -11.8% (active); in test [6], -21.1% (active). The growth in test [7] is -84.2% (active); in [8] it was -44.4% (active); in test [9], -64.5% (active); in test [10] it was -39.4% (active).

In the case of `Clc1ccc(Cl)c(N=Cc2ccc3c(c2)OCO3)c1`, the growth in test [1] is 106%; in test [2], 110%; in test [3] it was 103%; in test [4], 107%; in test [5], 104%; in test [6], 107%. The growth in test [7] is 106%; in [8] it was 103%; in test [9], 95.2%; in [10] it was 116%.

For the molecule `N/C(=N\OC(=O)c1ccccc1)C(Cc1ccccc1)C(=O)NOC(=O)c1ccccc1` (stereo not given), the growth in test [1] was 33.2%; in test [2], 85.7%; in [3], 4.73% (active); in test [4], 56.8%; in test [5] it was -71% (active); in [6], 43%. The growth in test [7] was 72.2%; in test [8] it was 71.2%; in test [9], -81.2% (active); in test [10] it was 89.6%.

Take `O=C1/C(=C/N2N=C(c3ccc(Cl)cc3)CC2c2ccccc2O)SC(=S)N1c1cccc(C(F)(F)F)c1` (stereo not given): the growth in test [1] was 43.5%; in [2], 37.6%; in [3], 38.4%; in test [4] it was 71%; in [5] it was 45.1%; in test [6] it was 23.6%. Besides, the growth in test [7] was 79.7%; in [8] it was 52.3%; in test [9], 48.3%; in test [10], 73.9%.

Consider `CC1(C)OC2OC3C(CN)OC(c4ccccc4)OC3C2O1` (stereo not given), for which the growth in test [1] is 125%; in test [2], 106%; in test [3] it was 92.4%; in [4], 110%; in test [5] it was 104%; in test [6] it was 97.1%. Also, the growth in test [7] is 106%; in [8] it was 105%; in test [9], 97.9%; in test [10], 114%.

Regarding `Cc1cccc(N=NC(=S)NNc2cccc(C)c2)c1`, the growth in [1] was 108%; in test [2], 97.9%; in test [3] it was 88.7%; in test [4], 106%; in test [5] it was 114%; in test [6], 102%. Also, the growth in [7] is 108%; in test [8], 101%; in [9] it was 105%; in test [10] it was 125%.

With `CN1CCCN(CCNc2nccc(-c3c(-c4cccc(O)c4)nc4sccn34)n2)S1(=O)=O`, the growth in test [1] is 33.7%; in test [2] it was 38.7%; in [3], 12.9%; in [4] it was 99.4%; in test [5] it was 56.6%; in test [6], 30.3%. The growth in [7] was 37.7%; in test [8], -12.6% (active); in test [9] it was 14.2%; in [10], 18.1%.

With `O=C(N/N=C/c1ccc([N+](=O)[O-])cc1)c1ccccc1Nc1ccnc(C(F)(F)F)c1`, the growth in test [1] was 89.9%; in test [2] it was 101%; in test [3] it was 77.2%; in test [4], 82.4%; in test [5], 88.7%; in test [6] it was 72.9%. The growth was -99% (active) in [7], 57.6% in test [8], 78.2% in test [9] and 104% in test [10].

With `O/N=C1\c2ccccc2-c2ccc(Br)cc21`, the growth in test [1] was 102%; in test [2] it was 101%; in [3], 107%; in test [4], 104%; in test [5], 104%; in test [6], 101%. Also, the growth is 104% in test [7], 105% in [8], 105% in test [9] and 118% in test [10].

For `CC1CCN(CCCCCOc2ccc3oc4ccc(Cl)cc4c(=O)c3c2)CC1`, the growth in test [1] is -21.5% (active); in [2], 1.54% (active); in test [3], 93.5%; in test [4], 79.6%; in [5], 49.5%; in test [6], 55.1%. For the same molecule, the growth was 11.6% in test [7], -43.5% (active) in [8], 7.78% (active) in [9] and 64.7% in test [10].

Consider `Cc1nn(-c2cccc(Cl)c2)c(C)c1N=Nc1ccc(Br)cc1`, for which the growth in [1] was 94.4%; in test [2], 74.7%; in test [3] it was 91.9%; in [4], 97.9%; in test [5] it was 92.5%; in test [6] it was 80.9%. Also, the growth in test [7] was 97.5%; in test [8], 81.7%; in test [9] it was 101%; in [10], 92.3%.
